Data: PubChem BioAssay AID1159580 (chemical genetic matrix, 2015)
The whole screen tested about 5,500 compounds, of which about 2,000 (36%) were called active. Roughly 18% stayed inconclusive and do not appear here. No stated cut-off is given here; in the data, active means normalized growth mostly below about 0.91 (no sharp cut-off); inconclusive means no clear call, values can overlap the other calls; inactive means mostly above about 0.92. Some of the results follow.

Assay: chemical genetic growth profiling, strain panel (AID 1159580);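 further: tested at 20 µM; growth read once vehicle control cultures reached saturation at 30 °C; 1 = growth at the plate median or of vehicle wells; lower values mean less growth of the strain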
Conditions: growth OD

Measured: normalized growth

COc1ccc(CCNC(=O)c2ccccc2Cl)cc1OC
inactive: S. cerevisiae deletion strains, locus YAL013W, strain DEP1, hits give low values 0.993 | S. cerevisiae deletion strains, locus YBR229C, strain ROT2, hits give low values 0.987 | S. cerevisiae deletion strains, locus YDL101C, strain DUN1, hits give low values 1 | S. cerevisiae deletion strains, locus YDR150W, strain NUM1, hits give low values 0.991 | S. cerevisiae deletion strains, locus YEL061C, strain CIN8, hits give low values 0.968 | S. cerevisiae deletion strains, locus YGR078C, strain PAC10, hits give low values 1 | S. cerevisiae deletion strains, locus YGR229C, strain SMI1, hits give low values 0.988 | S. cerevisiae deletion strains, locus YHR030C, strain SLT2, hits give low values 1.01 | S. cerevisiae deletion strains, locus YHR087W, strain rtc3, hits give low values 0.97 | S. cerevisiae deletion strains, locus YJL187C, strain SWE1, hits give low values 0.984 | S. cerevisiae deletion strains, locus YJR043C, strain POL32, hits give low values 1 | S. cerevisiae deletion strains, locus YJR075W, strain HOC1, hits give low values 0.994 | S. cerevisiae deletion strains, locus YKL190W, strain CNB1, hits give low values 0.997 | S. cerevisiae deletion strains, locus YLR039C, strain RIC1, hits give low values 1.03 | S. cerevisiae deletion strains, locus YLR058C, strain SHM2 (second series), hits give low values 1 | S. cerevisiae deletion strains, locus YLR085C, strain ARP6, hits give low values 0.973 | S. cerevisiae deletion strains, locus YLR262C, strain YPT6, hits give low values 1.02 | S. cerevisiae deletion strains, locus YML094W, strain GIM5, hits give low values 0.993 | S. cerevisiae deletion strains, locus YMR219W, strain ESC1, hits give low values 0.981 | S. cerevisiae deletion strains, locus YMR263W, strain SAP30, hits give low values 0.993 | S. cerevisiae deletion strains, locus YNL128W, strain TEP1, hits give low values 0.983 | S. cerevisiae deletion strains, locus YNL153C, strain GIM3, hits give low values 0.988 | S. cerevisiae deletion strains, locus YNL298W, strain CLA4 (second series), hits give low values 1.01 | S. cerevisiae deletion strains, locus YNL322C, strain KRE1, hits give low values 1.01 | S. cerevisiae deletion strains, locus YNR030W, strain Alg12, hits give low values 1.03 | S. cerevisiae deletion strains, locus YPL055C, strain LGE1, hits give low values 0.976 | S. cerevisiae deletion strains, locus YPL241C, strain CIN2, hits give low values 1.02 | S. cerevisiae deletion strains, locus YPR135W, strain CTF4, hits give low values 1.06 | S. cerevisiae strains, strain wild type, hits give low values 1.01
